Whole data set: some 11,000 sequences, median “log2 fold change” near 0.00022, cut for the highest 2% near 0.34. This is one part of the list.
The sequences below were run against GST-SBP-SLBP (stem-loop binding protein) (Homo sapiens, UniProt Q14493 1-270) (assay: targeted RNA Bind-n-Seq; RBNS binding buffer: 25 mM Tris pH 7.5, 150 mM KCl, 3 mM MgCl2, 0.1% Tween, 0.5 mg/mL BSA, 1 mM DTT; 27 nM protein, 750 pM RNA pool; temperature not stated; high values mean tight binding). Conditions: protein: recombinant; tags: N-terminal GST and SBP (pGEX6P1-SBP); structured_RNA.
How it was run: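 The GST-SBP-tagged protein was expressed in Rosetta(DE3) pLysS E. coli, glutathione-purified and incubated at 27 nM with 750 pM of a designed, T7-transcribed RNA oligo pool in RBNS binding buffer. Bound RNA was reverse transcribed with a 10-nucleotide barcoded primer, PCR-amplified and sequenced on a MiSeq with 200-cycle paired-end reads. Reads were joined with FLASH, aligned with HISAT2 and collapsed by barcode. The binding signal is the DEseq log2 fold change of read counts per sequence.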

Sequence	binding signal [log2 fold change]
GGUCACGUCUCAAUCAACUCCAAAGAGGGGGGGAAAACCCCUUUGCCCUCAAUAUCAACAGCUCGCAGUCAAG	0.359 ± 0.439
GGUCACGUCUCAAUCAACUCCAAAGAGGGGGGGAAAACCCCUUUGCCCUCCAAUUCAACAGCUCGCAGUCAAG	0.304 ± 0.412
GGUCACGUCUCAAUCAACUCCAAAGAGGGGGGGAAAACCCCUUUGCCCUCGAAAUCAACAGCUCGCAGUCAAG	0.347 ± 0.378
GGUCACGUCUCAAUCAACUCUCAAGAGGGGGGGAAAACCCCUUUGCCCUCCAAAUCAACAGCUCGCAGUCAAG	0.327 ± 0.445
GGUCACGUCUCAAUCAACUCCAAAGAGGGGGGGAAAACCCCUUUGCCCUCAUUCUCAACAGCUCGCAGUCAAG	0.342 ± 0.438
GGUCACGUCUCAAUCAACUCUCUAGAGGGGGGGAAAACCCCUUUGCCCUCAUCCUCAACAGCUCGCAGUCAAG	0.441 ± 0.424
GGUCACGUCUCAAUCAACUCUCUCGAGGGGGGGAAAACCCCUUUGCCCUCAAAAUCAACAGCUCGCAGUCAAG	0.354 ± 0.38
GGUCACGUCUCAAUCAACUCUCUAGAGGGGGGGAAAACCCCUUUGCCCUCGUCAUCAACAGCUCGCAGUCAAG	0.374 ± 0.381
GGUCACGUCUCAAUCAACUCUCUAGAGGGGGGGAAAACCCCUUUGCCCUCGAAAUCAACAGCUCGCAGUCAAG	0.342 ± 0.443
GGUCACGUCUCAAUCAACUCUCUCGAGGGGGGGAAAACCCCUUUGCCCUCAACAUCAACAGCUCGCAGUCAAG	0.307 ± 0.399
GGUCACGUCUCAAUCAACUCACAAGAGGGGGGGAAAACCCCUUUGCCCUCAUCCUCAACAGCUCGCAGUCAAG	0.34 ± 0.422
GGUCACGUCUCAAUCAACUCUCUAGAGGGGGGGAAAACCCCUUUGCCCUCCGUUUCAACAGCUCGCAGUCAAG	0.354 ± 0.438
GGUCACGUCUCAAUCAACUCAUUCGAGGGGGGGAAAACCCCUUUGCCCUCAUCAUCAACAGCUCGCAGUCAAG	0.363 ± 0.407
GGUCACGUCUCAAUCAACUCCUAAGAGGGGGGGAAAACCCCUUUACCCUCGUCCUCAACAGCUCGCAGUCAAG	0.382 ± 0.439
GGUCACGUCUCAAUCAACUCCUAAGAGGGGGGGAAAACCCCUUUACCCUCCGCAUCAACAGCUCGCAGUCAAG	0.313 ± 0.425
GGUCACGUCUCAAUCAACUCCUAAGAGGGGGGGAAAACCCCUUUACCCUCACUAUCAACAGCUCGCAGUCAAG	0.433 ± 0.43
GGUCACGUCUCAAUCAACUCCUAAGAGGGGGGGAAAACCCCUUUACCCUCAAUCUCAACAGCUCGCAGUCAAG	0.429 ± 0.444
GGUCACGUCUCAAUCAACUCUUUAGAGGGGGGGAAAACCCCUUUGCCCUCAACUUCAACAGCUCGCAGUCAAG	0.318 ± 0.415
GGUCACGUCUCAAUCAACUCUUUAGAGGGGGGGAAAACCCCUUUGCCCUCGAAUUCAACAGCUCGCAGUCAAG	0.388 ± 0.441
GGUCACGUCUCAAUCAACUCUAUAGAGGGGGGGAAAACCCCUUUGCCCUCGAAUUCAACAGCUCGCAGUCAAG	0.377 ± 0.432
GGUCACGUCUCAAUCAACUCCUUAGAGGGGGGGAAAACCCCUUUGCCCUCGAAUUCAACAGCUCGCAGUCAAG	0.379 ± 0.448
GGUCACGUCUCAAUCAACUCUCACGAGGGGGGGAAAACCCCUUUGCCCUCAAUUUCAACAGCUCGCAGUCAAG	0.305 ± 0.454
GGUCACGUCUCAAUCAACUCUCACGAGGGGGGGAAAACCCCUUUGCCCUCACUUUCAACAGCUCGCAGUCAAG	0.351 ± 0.41
GGUCACGUCUCAAUCAACUCAAAAGAGGGGGGGAAAACCCCUUUGCCCUCACAAUCAACAGCUCGCAGUCAAG	0.31 ± 0.383

Sequence	binding signal [log2 fold change]
GGUCACGUCUCAAUCAACUCUCAAGAGGGGGGGAAAACCCCUUUGCCCUCGUAAUCAACAGCUCGCAGUCAAG	0.452 ± 0.411
GGUCACGUCUCAAUCAACUCAAAAGAGGGGGGGAAAACCCCUUUGCCCUCACUUUCAACAGCUCGCAGUCAAG	0.573 ± 0.412
GGUCACGUCUCAAUCAACUCAUAAGAGGGGGGGAAAACCCCUUUGCCCUCAAUCUCAACAGCUCGCAGUCAAG	0.373 ± 0.408
GGUCACGUCUCAAUCAACUCACACGAGGGGGGGAAAACCCCUUUGCCCUCAACAUCAACAGCUCGCAGUCAAG	0.529 ± 0.425
GGUCACGUCUCAAUCAACUCUCAAGAGGGGGGGAAAACCCCUUUGCCCUCACUUUCAACAGCUCGCAGUCAAG	0.453 ± 0.436
GGUCACGUCUCAAUCAACUCUCAAGAGGGGGGGAAAACCCCUUUGCCCUCCAUGUCAACAGCUCGCAGUCAAG	0.411 ± 0.415
GGUCACGUCUCAAUCAACUCUCAAGAGGGGGGGAAAACCCCUUUGCCCUCAACAUCAACAGCUCGCAGUCAAG	0.531 ± 0.415
GGUCACGUCUCAAUCAACUCCUAAGAGGGGGGGAAAACCCCUUUGCCCUCACCGUCAACAGCUCGCAGUCAAG	0.325 ± 0.438
GGUCACGUCUCAAUCAACUCUAAAGAGGGGGGGAAAACCCCUUUGCCCUCACUAUCAACAGCUCGCAGUCAAG	0.331 ± 0.434
GGUCACGUCUCAAUCAACUCCUAAGAGGGGGGGAAAACCCCUUUGCCCUCAUUCUCAACAGCUCGCAGUCAAG	0.335 ± 0.447
GGUCACGUCUCAAUCAACUCUAAAGAGGGGGGGAAAACCCCUUUGCCCUCACUUUCAACAGCUCGCAGUCAAG	0.415 ± 0.443
GGUCACGUCUCAAUCAACUCAAUCGAGGGGGGGAAAACCCCUUUGCCCUCACUUUCAACAGCUCGCAGUCAAG	0.594 ± 0.435
GGUCACGUCUCAAUCAACUCCUAAGAGGGGGGGAAAACCCCUUUGCCCUCACUUUCAACAGCUCGCAGUCAAG	0.38 ± 0.429
GGUCACGUCUCAAUCAACUCAAUAGAGGGGGGGAAAACCCCUUUACCCUCCAUAUCAACAGCUCGCAGUCAAG	0.379 ± 0.407
GGUCACGUCUCAAUCAACUCCAUAGAGGGGGGGAAAACCCCUUUACCCUCACACUCAACAGCUCGCAGUCAAG	0.698 ± 0.433
GGUCACGUCUCAAUCAACUCCAUAGAGGGGGGGAAAACCCCUUUACCCUCACAUUCAACAGCUCGCAGUCAAG	0.32 ± 0.406
GGUCACGUCUCAAUCAACUCCUCAGAGGGGGGGAAAACCCCUUUACCCUCCACCUCAACAGCUCGCAGUCAAG	0.326 ± 0.442
GGUCACGUCUCAAUCAACUCAAUAGAGGGGGGGAAAACCCCUUUACCCUCCACCUCAACAGCUCGCAGUCAAG	0.349 ± 0.417
GGUCACGUCUCAAUCAACUCACAAGAGGGGGGGAAAACCCCUUUACCCUCGAUAUCAACAGCUCGCAGUCAAG	0.383 ± 0.425
GGUCACGUCUCAAUCAACUCUUUAGAGGGGGGGAAAACCCCUUUACCCUCGAUAUCAACAGCUCGCAGUCAAG	0.336 ± 0.435
GGUCACGUCUCAAUCAACUCAAUAGAGGGGGGGAAAACCCCUUUACCCUCGAUAUCAACAGCUCGCAGUCAAG	0.435 ± 0.406
GGUCACGUCUCAAUCAACUCCCCAGAGGGGGGGAAAACCCCUUUACCCUCCAUAUCAACAGCUCGCAGUCAAG	0.573 ± 0.413
GGUCACGUCUCAAUCAACUCCCCAGAGGGGGGGAAAACCCCUUUACCCUCCAUCUCAACAGCUCGCAGUCAAG	0.313 ± 0.439

— PMC5892938, “SARNAclust: Semi-automatic detection of RNA protein binding motifs from immunoprecipitation data”
